Sampled rows, rich in hits. Any-hit rate of the full collection: about 15%.
Pf growth 48h – Primary qHTS for delayed death inhibitors of the malarial parasite plastid, 48 hour incubation. P. falciparum luciferase growth in erythrocytes, 48 h. Potency, µM (top dose mostly 28.7 µM), inactives show top-dose activity change, negative = inhibition, actives largely listed as inhibitors. actives 5.9% (n = 310,000); note: potency is the fitted concentration of half-maximal effect; % is set by controls: 0 for no effect and ±100 for the full control effect
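Luciferase-expressing P. falciparum in infected erythrocytes (2% hematocrit, 0.1% parasitemia final) in RPMI 1640/0.5% Albumax were exposed to compound for 48 hours at 37 C, 5% CO2; growth read as luminescence.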
HCMV antiviral – qHTS Assay for inhibitors of the human cytomegalovirus (HCMV) | AID 1259415, 2018 | HFF cells, HCMV-luciferase reporter, 72 h; hits give low values | actives 4.5% (n = 410,000) | activity change, negative = inhibition, % at 57.5 µM; in the data active = activity change below about -60%; inconclusive = no clear call, values can overlap the other calls; inactive = above about -39%; note: % is set by controls: 0 for no effect and ±100 for the full control effect
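Steps: HFFs plated, 16 h 37C; compounds added; HCMV-luciferase added to MOI 1 PFU/cell; 72 h 37C; OneGlo reagent, 5 min room temperature; luminescence read, normalized to controls.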
SARS PLpro yeast – qHTS of Yeast-based Assay for SARS-CoV PLP. actives 0.19% (n = 330,000). AID 485353, 2010. S. cerevisiae expressing SARS-CoV PLpro, growth rescue. Potency, µM (doses to about 32.9 µM), without a hit: at the top dose activity, positive = growth rescue, most hits filed as activators; calls by dose curve; note: potency is the fitted concentration of half-maximal effect; 0% is about no effect; nearly all actives have a fitted effect of over 55% in size
Pf growth 96h – Primary qHTS for delayed death inhibitors of the malarial parasite plastid, 96 hour incubation; Potency, µM (titrated, usually from 28.7 µM), inactives show at the top dose activity change, negative = inhibition, hits mostly inhibitors; AID 504834, 2011; P. falciparum luciferase reporter growth, 96 h; actives 6.9% (n = 320,000); note: potency is the fitted concentration of half-maximal effect; % is set by controls: 0 for no effect and ±100 for the full control effect
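Plates of compound plus infected erythrocytes (2% hematocrit, 0.05% parasitemia final) incubate 96 hours, 37 C, 5% CO2. Detection reagent added; reduced luminescence from the parasites' luciferase reporter flags inhibition.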
Sm TGR block – qHTS Assay for the Inhibitors of Schistosoma Mansoni Peroxiredoxins; Schistosoma mansoni thioredoxin glutathione reductase (TGR), Q962Y6; purified TGR, DTNB reduction, TNB absorbance 405 nm; Potency, µM (highest dose often 114 µM), for the others: at the highest dose activity change, negative = inhibition, hits mostly inhibitors; actives 3% (n = 360,000); AID 485364, 2010; note: potency is the fitted concentration of half-maximal effect; % is set by controls: 0 for no effect and ±100 for the full control effect; nearly all actives have a fitted effect of over 60% in size
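TGR 20 nM + NADPH 100 uM (dispensed conc.), cpd preinc 15 min RT; start with NADPH (500 uM addition) then DTNB (15 mM addition). Kinetic TNB absorbance, 405 nm filter. Four-parameter Hill fit across titration.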
HCV inhibitor – qHTS Assay for Inhibitors of Hepatitis C Virus (HCV); Huh7.5.1 HCVcc-Cre infection, luciferase reporter, 44 h; Potency, µM (top dose mostly 41.8 µM), inactives show top-dose activity change, negative = inhibition, actives largely listed as inhibitors; actives 3.4% (n = 340,000); AID 651820, 2012; note: potency is the fitted concentration of half-maximal effect; % is set by controls: 0 for no effect and ±100 for the full control effect
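Infectious HCV cell culture screen: compound-treated cells (1,000/well, pre-plated 4 h) are infected with HCVcc-Cre at roughly 0.5 moi and grown 44 h. Infection is quantified by luciferase signal after 15 min substrate incubation at room temperature.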
* hit, by the source's call; ? = inconclusive; . = no result given; [ ] = another dose, or the depositor's remark. Unless noted, calls come from the whole dose curve; as a rule, active = well fitted curve in the direction sought with a large enough effect; inconclusive = small, poorly fitted or top-dose-only effect, or another doubt; inactive = no such curve, though single readings can be large; an effect the other way counts as inactive or inconclusive.

SMILES	Pf growth 48h	HCMV antiviral	SARS PLpro yeast	Pf growth 96h	Sm TGR block	HCV inhibitor
O=C(NNS(=O)(=O)c1ccc(Cl)cc1)c1cccc(S(=O)(=O)N2CCOCC2)c1	2.2%	?	1.5%	6.3%	9.0%	14.3%
CCCCN(C(=O)CSc1nc2ccccc2s1)c1c(N)n(CCCC)c(=O)[nH]c1=O	.	4.8	0.5%	.	.	-2.3%
O=C(N1CCCC1)C(F)(F)Oc1ccc(F)cc1	8.2%	-39.4	0.3%	-4.0%	0.1%	0.0%
COc1ccc(S(=O)(=O)N2CCN(CC(=O)NC(C)c3cccs3)CC2)cc1 (stereo unspecified)	.	129.7	.	.	.	.
CS(=O)(=O)c1ccc(-c2nnc(NC(=O)c3ccc(S(=O)(=O)N4CCCC4)cc3)o2)cc1	13.1µM*	-23.2	17.2%	7.38µM*	-2.9%	16.7%
CCCCOCCCNC(=O)C[C@@H]1C[C@@]2(C(=O)OC)CC(C)(C)CC=C2N(Cc2ccc3c(c2)OCO3)C1=O	.	-14.9	.	.	.	.
C=CCNC(=S)N1CCC(C(=O)c2ccc(Cl)cc2)CC1	0.0%	-19.6	3.8%	9.28µM*	28.3%	?
O=C(CNC(=O)c1ccc(Cl)cc1Cl)Nc1ccc(F)cc1	-4.7%	-13.8	-1.9%	9.6%	13.4%	4.1%
Cc1cc(C)c(NC(=O)/C=C\C(=O)O)c([N+](=O)[O-])c1	.	4.8	-27.7%	7.0%	15.8µM*	5.4%
CCCOCc1cc(CN2CCN(c3ccccc3OC)CC2)c(O)c2ncccc12	.	-99.7*	.	.	39.8µM*	.
c1ccc(-c2nc(CSc3n[nH]c(-c4cccs4)n3)cs2)cc1	5.0%	31.1	-25.8%	53.0%	-0.1%	1.7%
Cc1ccc(S(=O)(=O)c2cnc3cc(C)nn3c2N)cc1	214.8%	?	2.5%	5.86µM*	-4.3%	22.8%
COC(=O)C1=C(c2ccc(F)cc2OCc2ccccc2)C[C@@H]2CC[C@H]1N2C(=O)N1CCC(O)(c2ccc(Cl)cc2)CC1	.	-16.8	0.3%	.	.	?
Cc1cc(C(=O)CSc2nnc(-c3cccnc3)n2-c2ccccc2F)c(C)n1CC1CCCO1 (stereo unspecified)	.	2.1	-2.9%	14.7µM*	-7.4%	-16.1%
CSc1ccc(CNC2CN3CCC2CC3)cc1 (stereo unspecified)	3.0%	51.8	2.2%	1.65µM*	2.9%	-14.9%
CCOCc1nc2nc(Cl)c(Cl)nc2[nH]1	.	122.8	.	.	.	.
Cn1c(O)c(C2=NN(C(=O)CCl)C(c3ccccc3)C2)c(=O)n(C)c1=O (stereo unspecified)	?	4.0	4.8%	-2.5%	12.6µM*	-4.0%
NCc1c(O)ccc2ccccc12	14.1%	15.5	-3.3%	?	12.6µM*	.
Cc1cccc(N2CCN(c3ncnc4onc(C)c34)CC2C)c1 (stereo unspecified)	.	-99.6*	.	.	3.9%	.
CCn1nc(C)c(CCN(C)C(=O)Nc2cc(OC)c(OC)c(OC)c2)c1C	.	17.0	.	.	-0.1%	.
COc1cccc(C(=O)Nc2ccc3nc(SCC(=O)N(C)c4ccccc4)sc3c2)c1	.	?	.	.	-0.3%	.
Cc1cc(=O)oc2cc(OCC(=O)c3ccc4c(c3)NC(=O)CO4)ccc12	33.3%	6.8	-0.4%	2.5%	1.9%	7.5%
COc1cc2c(cc1OC)C(Cc1ccc(O)cc1)N(C)CC2 (stereo unspecified)	-12.5%	-17.5	25.7%	10.0%	-6.0%	-14.3%
O=C(O)c1cccc(Nc2ncnc3scc(-c4ccccc4)c23)c1	.	2.0	.	.	-4.1%	.
COc1cccc(CNC(=O)c2sc3ncccc3c2-n2c(C)ccc2C)c1OC	.	-39.1	.	.	9.4%	.
SMILES	Pf growth 48h	HCMV antiviral	SARS PLpro yeast	Pf growth 96h	Sm TGR block	HCV inhibitor
O=C(COC(=O)c1ccc2ccccc2n1)NC1CCCCC1	?	-8.8	5.6%	-9.5%	-1.4%	-1.0%
CCN(CC)CCNc1ncnc2c1[nH]c1ccc(OC)cc12	3.5%	.	-2.1%	2.2%	4.2%	.
CN(C)S(=O)(=O)NC(=O)C1=C(N2CCCC2)COC1=O	.	?	-1.7%	.	.	?
O=S(=O)(c1ccc(-c2nnc(SCc3nnc(-c4ccccc4)o3)o2)cc1)N1CCCC1	?	-5.0	-3.4%	88.2%	1.2%	?
Cc1nc2ccccc2c(N)c1C(=O)/C=C/c1ccccc1	5.86µM*	-98.5*	1.6%	?	0.0%	11.2µM*
CC1CCN(C(=O)COc2ccc(S(=O)(=O)N3CCCC3)cc2)CC1	-20.7%	106.2	-0.3%	14.5%	-3.1%	-15.3%
CC(C)(C)S(=O)N1Cc2cc(C(=O)Nc3ccc(-c4ccccc4)cc3)nc(-c3cccc(-c4cc5ccccc5o4)c3)c2[C@@H]1CCO (stereo partly specified)	.	-8.2	.	.	.	.
CCn1nc(-c2ccccc2)c2nc3ccccc3nc21	28.0%	-60.5*	1.0%	219.6%	5.2%	-11.7%
CCN(c1ccc(C)cc1C)S(=O)(=O)c1nnc(NC(=O)c2ccco2)s1	?	-25.3	-13.5%	15.4%	50.1µM*	21.9%
Cc1cc(C)c(NC(=O)CN(C)C(C)C(=O)N2CCc3ccccc32)c(C)c1 (stereo unspecified)	?	-7.5	1.6%	?	-3.6%	?
O=S(=O)(NCc1ccccc1)c1ccc(NC(=S)NCc2ccco2)cc1	-19.1%	-23.9	-0.4%	?	-34.2%	?
COc1ccc([N+](=O)[O-])cc1NC1C2CC3CC(C2)CC1C3 (stereo unspecified)	7.9%	-35.2	1.2%	0.522µM*	7.1%	-13.7%
O=C(Nc1ccncc1)C1CCN(S(=O)(=O)c2cccc(C(F)(F)F)c2)CC1	13.1µM*	-28.6	2.5%	9.28µM*	-1.1%	-4.8%
N#CC12CCCCC1CC1CCCCC1(C#N)N2N (stereo unspecified)	13.1µM*	-7.4	-1.1%	?	-0.2%	-2.1%
Cc1ccc(C)c(SCC(=O)NCC(c2ccco2)N2CCCCC2)c1 (stereo unspecified)	?	?	?	?	-15.1%	-12.7%
CC(=O)c1c(C)nc2ccccc2c1N	12.7%	-23.4	1.8%	.	-6.8%	14.4%
O=C(Nc1nccs1)c1cc2c(s1)CCCCC2	.	-64.4*	-29.6%	-48.2%	-14.0%	-18.9%
Cc1c(Cl)cccc1NC(=O)Nc1cc(C(C)(C)C)on1	10.4µM*	-23.5	-11.2%	?	4.9%	10µM*
Cc1ccccc1Cn1cc(CCC(=O)NC(C)c2ccccc2)c2ccccc21 (stereo unspecified)	.	?	.	.	-3.4%	.
COc1cccc(C(=O)Nc2cc3c(cc2N2CCCC2)n(C)c(=O)n3C)c1	-2.8%	5.1	-15.2%	11.7µM*	-19.2%	?
CN(CC(=O)Nc1cc(S(=O)(=O)N2CCCC2)ccc1Cl)Cc1cccs1	?	-9.6	0.1%	-17.8%	5.1%	6.31µM*
COC(=O)C1=C(O)/C(=C\c2ccc(CNS(=O)(=O)c3ccc(Cl)cc3)o2)N=C1C	5.4%	-9.5	0.3%	-30.1%	28.2µM*	3.6%
Cc1ccc(C(C)C)c(OCCn2ccnc2C)c1	?	10.9	0.8%	11.7µM*	72.4%	-24.2%
Cc1ccc(C)c(Cn2c(=O)n(Cc3ccco3)c(=O)c3oc4ccccc4c32)c1	.	-14.7	.	.	-4.4%	.
